# In PubChem BioAssay (EPA / NIEHS):
# Records with an inconclusive call do not appear. Activity calls are given as the source filed them. The calls were made as follows: active = hit-call score of the fitted dose curve at least 0.9, where 1 is the maximum; inconclusive = response in the unintended direction; inactive = score below 0.9.
# Experiments:
# [1] = molecular target: human Opioid Receptor Delta 1 (Opiate D1), OPRD1 (gene 4985) (UniProt P41143); assay: NVS_GPCR_hOpiate_D1: NovaScreen (NVS) G Protein-Coupled Receptor Assay for human Opioid Receptor Delta 1 (Opiate D1) (AID 2283280)
# Chain of human Opioid Receptor Delta 1 (Opiate D1), OPRD1 (gene 4985) (P41143 whole entry, looked up): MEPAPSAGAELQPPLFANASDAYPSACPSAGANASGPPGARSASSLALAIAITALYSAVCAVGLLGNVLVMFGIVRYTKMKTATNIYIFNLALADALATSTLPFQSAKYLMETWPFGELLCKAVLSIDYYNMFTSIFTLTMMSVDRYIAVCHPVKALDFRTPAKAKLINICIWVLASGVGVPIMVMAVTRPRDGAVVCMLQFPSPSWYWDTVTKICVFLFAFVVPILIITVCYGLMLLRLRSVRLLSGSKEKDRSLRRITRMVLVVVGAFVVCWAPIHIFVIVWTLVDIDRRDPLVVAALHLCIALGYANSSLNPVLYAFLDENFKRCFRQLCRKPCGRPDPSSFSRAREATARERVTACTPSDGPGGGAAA
# Outline: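 Membrane preparations from CHO cells bearing the human receptor were incubated 1 h with test chemical, and bound radioligand was counted after filtration. Actives from 25 uM duplicate screening were retested in concentration-response.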
# [2] = molecular target: Neuropeptide Y receptor type 2 (Homo sapiens) (UniProt P49146); assay: NVS_GPCR_hNPY2: NovaScreen (NVS) G Protein-Coupled Receptor Assay for human Neuropeptide Receptor Y2 (NPY2) (AID 2283277)
# Chain of Neuropeptide Y receptor type 2 (Homo sapiens) (P49146 whole entry, looked up): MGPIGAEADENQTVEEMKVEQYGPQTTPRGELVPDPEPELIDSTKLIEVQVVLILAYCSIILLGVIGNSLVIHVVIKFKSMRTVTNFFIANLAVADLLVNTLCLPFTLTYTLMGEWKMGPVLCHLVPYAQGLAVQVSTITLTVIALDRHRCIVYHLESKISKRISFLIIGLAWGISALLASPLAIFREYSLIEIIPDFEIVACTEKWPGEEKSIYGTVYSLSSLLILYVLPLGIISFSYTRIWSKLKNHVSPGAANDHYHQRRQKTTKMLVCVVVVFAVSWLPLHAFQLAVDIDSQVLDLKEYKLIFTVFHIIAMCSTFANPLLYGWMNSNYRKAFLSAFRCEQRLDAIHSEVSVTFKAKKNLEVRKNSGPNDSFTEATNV
# Outline: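 Chemicals were first tested in duplicate at 25 uM, then actives in singleton concentration series to 50 uM. Tracer binding to SK-N-MC-derived protein measured cell-free after 1 h via filter scintillation; signal loss relative to DMSO.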
# [3] = molecular target: D(1A) dopamine receptor (Homo sapiens) (UniProt P21728); assay: NVS_GPCR_hDRD1: NovaScreen (NVS) G Protein-Coupled Receptor Assay for human Dopamine Receptor D1 (DRD1) (AID 2283269)
# Chain of D(1A) dopamine receptor (Homo sapiens) (P21728 whole entry, looked up): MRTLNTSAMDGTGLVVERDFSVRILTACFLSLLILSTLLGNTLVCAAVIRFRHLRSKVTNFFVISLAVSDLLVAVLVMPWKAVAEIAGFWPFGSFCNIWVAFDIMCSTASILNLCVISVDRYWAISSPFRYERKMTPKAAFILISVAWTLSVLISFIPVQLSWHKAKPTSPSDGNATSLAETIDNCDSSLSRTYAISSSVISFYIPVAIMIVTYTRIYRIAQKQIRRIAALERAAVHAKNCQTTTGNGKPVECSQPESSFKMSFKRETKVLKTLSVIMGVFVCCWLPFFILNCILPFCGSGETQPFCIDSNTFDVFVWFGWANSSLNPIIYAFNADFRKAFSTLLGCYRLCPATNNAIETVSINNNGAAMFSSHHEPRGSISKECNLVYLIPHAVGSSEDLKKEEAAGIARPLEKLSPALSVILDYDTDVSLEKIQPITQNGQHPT
# Outline: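 Extracted HEK293 DRD1 is incubated 1 h with compound and a tritiated or iodinated radioligand, then filtered and counted. Screening runs 25 uM in duplicate with on-plate positive and negative controls.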
# [4] = molecular target: human Neurokinin, NK2 Receptor, TACR2 (gene 6865) (UniProt P21452); assay: NVS_GPCR_hNK2: NovaScreen (NVS) G Protein-Coupled Receptor Assay for human Neurokinin, NK2 Receptor (AID 2283278);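 also: actives reduce bound radioligand signal relative to DMSO baseline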
# Chain of human Neurokinin, NK2 Receptor, TACR2 (gene 6865) (P21452 whole entry, looked up): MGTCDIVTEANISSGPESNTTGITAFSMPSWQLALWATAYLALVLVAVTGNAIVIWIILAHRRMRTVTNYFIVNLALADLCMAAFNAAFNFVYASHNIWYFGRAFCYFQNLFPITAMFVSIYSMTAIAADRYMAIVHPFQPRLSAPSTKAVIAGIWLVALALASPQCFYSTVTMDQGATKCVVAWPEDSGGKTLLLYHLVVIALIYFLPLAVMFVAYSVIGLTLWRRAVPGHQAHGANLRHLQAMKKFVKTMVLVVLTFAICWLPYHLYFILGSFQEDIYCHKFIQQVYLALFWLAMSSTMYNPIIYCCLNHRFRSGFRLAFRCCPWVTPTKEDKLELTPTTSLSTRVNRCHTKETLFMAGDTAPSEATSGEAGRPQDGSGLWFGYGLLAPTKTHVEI
# Outline: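 Test chemicals displace a radioligand from receptor prepared from CHO cells in a cell-free format, read after 4 hours by scintillation counting on filters. Screening starts at 25 uM in duplicate, and active chemicals then go to concentration series.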
# [5] = molecular target: human Orphanin, Opioid Related Nociceptin Receptor 1 (ORL1), OPRL1 (gene 4987) (UniProt P41146); assay: NVS_GPCR_hORL1: NovaScreen (NVS) G Protein-Coupled Receptor Assay for human Orphanin, Opioid Related Nociceptin Receptor 1 (ORL1) (AID 2283283)
# Chain of human Orphanin, Opioid Related Nociceptin Receptor 1 (ORL1), OPRL1 (gene 4987) (P41146 whole entry, looked up): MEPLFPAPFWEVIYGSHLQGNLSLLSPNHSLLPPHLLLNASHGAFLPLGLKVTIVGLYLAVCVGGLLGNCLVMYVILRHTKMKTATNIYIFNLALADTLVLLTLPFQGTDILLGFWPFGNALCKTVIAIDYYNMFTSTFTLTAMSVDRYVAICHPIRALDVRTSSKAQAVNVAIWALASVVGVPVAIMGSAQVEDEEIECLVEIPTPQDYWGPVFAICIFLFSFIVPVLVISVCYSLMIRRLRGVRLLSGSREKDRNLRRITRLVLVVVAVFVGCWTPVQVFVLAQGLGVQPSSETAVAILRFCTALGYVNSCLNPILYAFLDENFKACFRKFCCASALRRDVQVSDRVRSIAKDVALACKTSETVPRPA
# Outline: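 Cell-free binding using HEK293-derived receptor protein: radioligand displacement measured by filter scintillation 1 hour after dosing. Primary testing at 25 uM in duplicate, followed by singleton concentration series up to 50 uM; DMSO served as negative control.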
# [6] = molecular target: human Thromboxane A2 Receptor (TXA2), TBXA2R (gene 6915) (UniProt P21731); assay: NVS_GPCR_hTXA2: NovaScreen (NVS) G Protein-Coupled Receptor Assay for human Thromboxane A2 Receptor (TXA2) (AID 2283282);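 also: actives reduce bound radioligand signal relative to DMSO baseline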
# Chain of human Thromboxane A2 Receptor (TXA2), TBXA2R (gene 6915) (P21731 whole entry, looked up): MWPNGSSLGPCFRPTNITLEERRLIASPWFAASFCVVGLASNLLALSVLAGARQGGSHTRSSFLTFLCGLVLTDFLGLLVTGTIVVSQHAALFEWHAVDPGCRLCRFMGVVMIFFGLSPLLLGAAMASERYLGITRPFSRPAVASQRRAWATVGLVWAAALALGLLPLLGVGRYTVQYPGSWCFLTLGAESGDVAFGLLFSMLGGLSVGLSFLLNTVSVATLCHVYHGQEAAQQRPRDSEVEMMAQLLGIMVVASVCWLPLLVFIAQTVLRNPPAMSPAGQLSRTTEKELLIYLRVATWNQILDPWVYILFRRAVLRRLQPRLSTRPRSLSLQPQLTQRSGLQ
# Outline: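 Cell-free radioligand binding with human platelet-derived receptor; 1 h after dosing, filter-based scintillation counting, loss of signal vs DMSO. Primary screen in duplicate at 25 uM.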
# [7] = molecular target: human Neuropeptide Receptor Y1 (NPY1), NPY1R (gene 4886) (UniProt P25929); assay: NVS_GPCR_hNPY1: NovaScreen (NVS) G Protein-Coupled Receptor Assay for human Neuropeptide Receptor Y1 (NPY1) (AID 2283276)
# Chain of human Neuropeptide Receptor Y1 (NPY1), NPY1R (gene 4886) (P25929 whole entry, looked up): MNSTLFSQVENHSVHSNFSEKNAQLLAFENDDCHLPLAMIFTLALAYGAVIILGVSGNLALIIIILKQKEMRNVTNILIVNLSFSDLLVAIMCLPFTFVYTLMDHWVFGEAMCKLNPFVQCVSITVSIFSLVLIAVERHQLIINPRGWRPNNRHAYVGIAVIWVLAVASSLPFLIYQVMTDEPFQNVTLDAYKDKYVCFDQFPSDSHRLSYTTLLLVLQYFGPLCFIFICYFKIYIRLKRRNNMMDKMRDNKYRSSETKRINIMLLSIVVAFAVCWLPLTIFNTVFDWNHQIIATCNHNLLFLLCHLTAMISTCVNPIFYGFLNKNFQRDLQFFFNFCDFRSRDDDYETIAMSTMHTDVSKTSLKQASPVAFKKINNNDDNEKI
# Outline: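 Displacement of specific radioligand from NPY1 receptor of SK-N-MC origin, read by filtration and scintillation after 1 h. Compounds first tested at 25 uM in duplicate, then actives in concentration series; signal loss relative to DMSO.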
# [8] = molecular target: human Endothelin Receptor Type A (ETA), EDNRA (gene 1909) (UniProt P25101); assay: NVS_GPCR_hETA: NovaScreen (NVS) G Protein-Coupled Receptor Assay for human Endothelin Receptor Type A (ETA) (AID 2283265)
# Chain of human Endothelin Receptor Type A (ETA), EDNRA (gene 1909) (P25101 whole entry, looked up): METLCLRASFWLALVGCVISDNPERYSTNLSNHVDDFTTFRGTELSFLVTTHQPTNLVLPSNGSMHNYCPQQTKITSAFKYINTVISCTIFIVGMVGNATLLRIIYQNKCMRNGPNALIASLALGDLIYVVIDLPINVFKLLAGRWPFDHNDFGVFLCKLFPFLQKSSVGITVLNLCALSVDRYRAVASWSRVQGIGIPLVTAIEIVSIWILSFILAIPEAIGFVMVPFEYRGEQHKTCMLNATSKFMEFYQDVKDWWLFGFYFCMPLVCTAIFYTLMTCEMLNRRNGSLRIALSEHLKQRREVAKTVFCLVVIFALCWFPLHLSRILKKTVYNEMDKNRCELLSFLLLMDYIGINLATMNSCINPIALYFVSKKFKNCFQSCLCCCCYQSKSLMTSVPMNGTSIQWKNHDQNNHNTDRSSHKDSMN
# Outline: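 Binding of radioligand to membrane protein extracted from SH-SY5Y cells was read by filtration and scintillation after 3 h. Compounds were screened at 25 uM in duplicate, with hits followed up in singleton concentration series to 50 uM.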
# [9] = molecular target: human Dopamine Receptor D2 (DRD2), DRD2 (gene 1813) (UniProt P14416); assay: NVS_GPCR_hDRD2s: NovaScreen (NVS) G Protein-Coupled Receptor Assay for human Dopamine Receptor D2 (DRD2) (AID 2283266)
# Outline: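 Test compound (25 uM, duplicate in the primary screen; concentration series at follow-up) competed with radioligand for human DRD2 in CHO-derived membrane protein. Filter-based scintillation counting was done 1.5 hours after dosing, with loss of signal analysed against DMSO.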
# [10] = molecular target: human Endothelin Receptor Type B (ETB), EDNRB (gene 1910) (UniProt P24530); assay: NVS_GPCR_hETB: NovaScreen (NVS) G Protein-Coupled Receptor Assay for human Endothelin Receptor Type B (ETB) (AID 2283267)
# Chain of human Endothelin Receptor Type B (ETB), EDNRB (gene 1910) (P24530 whole entry, looked up): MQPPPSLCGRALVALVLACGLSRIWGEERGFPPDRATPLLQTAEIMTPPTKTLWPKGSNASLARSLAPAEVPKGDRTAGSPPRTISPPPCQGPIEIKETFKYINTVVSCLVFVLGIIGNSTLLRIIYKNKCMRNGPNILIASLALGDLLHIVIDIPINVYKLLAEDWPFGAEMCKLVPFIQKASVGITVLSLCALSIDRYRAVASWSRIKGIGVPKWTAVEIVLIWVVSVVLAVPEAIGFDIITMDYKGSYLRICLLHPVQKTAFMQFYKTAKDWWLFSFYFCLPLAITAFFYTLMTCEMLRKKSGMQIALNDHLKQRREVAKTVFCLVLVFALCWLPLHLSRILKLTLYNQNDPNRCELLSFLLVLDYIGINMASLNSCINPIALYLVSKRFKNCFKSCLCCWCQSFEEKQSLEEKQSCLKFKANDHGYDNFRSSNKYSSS
# Outline: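 Filter-based scintillation readout of radioligand displacement, 4 h, using membranes from human astrocytoma cells. Actives from a 25 uM duplicate screen were retested in concentration-response (top 50 uM) relative to DMSO baseline.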
# [11] = molecular target: Muscarinic acetylcholine receptor M1 (Homo sapiens) (UniProt P11229); assay: NVS_GPCR_hM1: NovaScreen (NVS) G Protein-Coupled Receptor Assay for human Muscarinic, M1 Receptor (AID 2283270)
# Chain of Muscarinic acetylcholine receptor M1 (Homo sapiens) (P11229 whole entry, looked up): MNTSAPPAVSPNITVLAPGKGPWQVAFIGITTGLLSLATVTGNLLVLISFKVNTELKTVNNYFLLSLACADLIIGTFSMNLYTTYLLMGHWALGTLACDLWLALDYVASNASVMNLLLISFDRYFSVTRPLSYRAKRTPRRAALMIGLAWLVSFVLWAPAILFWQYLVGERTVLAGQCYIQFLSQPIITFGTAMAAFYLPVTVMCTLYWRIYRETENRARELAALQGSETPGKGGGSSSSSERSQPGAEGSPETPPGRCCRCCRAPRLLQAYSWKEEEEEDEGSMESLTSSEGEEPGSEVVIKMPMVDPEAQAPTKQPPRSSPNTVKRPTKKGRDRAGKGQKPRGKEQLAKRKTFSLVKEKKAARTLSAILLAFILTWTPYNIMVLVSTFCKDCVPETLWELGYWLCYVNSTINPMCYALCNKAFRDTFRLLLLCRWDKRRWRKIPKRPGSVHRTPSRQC
# Outline: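 Actives from a duplicate 25 uM single-point screen were retested in concentration series. Binding measured as displacement of a radioligand from CHO-derived receptor preparation, 1 h incubation, filtration and scintillation counting, analysed as signal loss against DMSO.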
# [12] = molecular target: Muscarinic acetylcholine receptor M3 (Homo sapiens) (UniProt P20309); assay: NVS_GPCR_hM3: NovaScreen (NVS) G Protein-Coupled Receptor Assay for human Muscarinic, M3 Receptor (AID 2283272)
# Outline: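 Radioligand displacement binding on human M3 receptor in CHO-derived membranes, 1 h incubation, filter-based scintillation counting. Primary screen in duplicate at 25 uM; actives followed up in concentration series; loss of signal versus DMSO.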
# [13] = molecular target: Muscarinic acetylcholine receptor M2 (Homo sapiens) (UniProt P08172); assay: NVS_GPCR_hM2: NovaScreen (NVS) G Protein-Coupled Receptor Assay for human Muscarinic, M2 Receptor (AID 2283273)
# Outline: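 Filter-based radiodetection read bound radioligand 1 h after dosing CHO-derived membrane protein. Single-concentration duplicates (25 uM) first, then concentration-response for actives; signal loss versus DMSO scored.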
# [14] = molecular target: human Muscarinic, M4 Receptor, CHRM4 (gene 1132) (UniProt P08173); assay: NVS_GPCR_hM4: NovaScreen (NVS) G Protein-Coupled Receptor Assay for human Muscarinic, M4 Receptor (AID 2283274)
# Chain of human Muscarinic, M4 Receptor, CHRM4 (gene 1132) (P08173 whole entry, looked up): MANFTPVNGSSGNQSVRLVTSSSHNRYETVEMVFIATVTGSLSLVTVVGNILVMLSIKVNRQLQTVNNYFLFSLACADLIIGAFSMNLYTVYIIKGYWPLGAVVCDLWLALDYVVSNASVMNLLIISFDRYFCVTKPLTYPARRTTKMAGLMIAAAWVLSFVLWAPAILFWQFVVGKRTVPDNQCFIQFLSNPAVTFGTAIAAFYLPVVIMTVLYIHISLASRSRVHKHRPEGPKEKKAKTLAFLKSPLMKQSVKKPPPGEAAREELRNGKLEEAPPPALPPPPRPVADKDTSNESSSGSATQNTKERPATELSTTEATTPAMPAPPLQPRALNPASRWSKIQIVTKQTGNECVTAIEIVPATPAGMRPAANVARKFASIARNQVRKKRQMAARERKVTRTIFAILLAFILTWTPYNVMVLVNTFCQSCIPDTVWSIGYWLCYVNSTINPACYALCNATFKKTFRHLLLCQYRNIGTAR
# Outline: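 Filter-based scintillation counting of radioligand bound to CHO-expressed human M4 preparations after 1 h; loss of signal fitted versus DMSO. Initial duplicate testing at 25 uM, concentration-response follow-up for actives.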
# [15] = molecular target: Muscarinic acetylcholine receptor M5 (Homo sapiens) (UniProt P08912); assay: NVS_GPCR_hM5: NovaScreen (NVS) G Protein-Coupled Receptor Assay for human Muscarinic, M5 Receptor (AID 2283275)
# Outline: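 Chemicals passing a primary duplicate screen at 25 uM were run as singleton concentration series, maximum 50 uM. Displacement of a specific radioligand from CHO-extracted receptor was read by filter scintillation after 1 h, relative to DMSO.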
# [16] = molecular target: human Histamine 1 Receptor (H1), HRH1 (gene 3269) (UniProt P35367); assay: NVS_GPCR_hH1: NovaScreen (NVS) G Protein-Coupled Receptor Assay for human Histamine 1 Receptor (H1) (AID 2283268)
# Outline: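 Filter-based scintillation detection of radioligand binding to human H1, 1 h incubation; chemicals screened in duplicate at 25 uM, then concentration-response; signal loss relative to DMSO taken as activity.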
# [17] = molecular target: human Vasopressin 1A Receptor (V1A), AVPR1A (gene 552) (UniProt P37288); assay: NVS_GPCR_hV1A: NovaScreen (NVS) G Protein-Coupled Receptor Assay for human Vasopressin 1A Receptor (V1A) (AID 2283284)
# Chain of human Vasopressin 1A Receptor (V1A), AVPR1A (gene 552) (P37288 whole entry, looked up): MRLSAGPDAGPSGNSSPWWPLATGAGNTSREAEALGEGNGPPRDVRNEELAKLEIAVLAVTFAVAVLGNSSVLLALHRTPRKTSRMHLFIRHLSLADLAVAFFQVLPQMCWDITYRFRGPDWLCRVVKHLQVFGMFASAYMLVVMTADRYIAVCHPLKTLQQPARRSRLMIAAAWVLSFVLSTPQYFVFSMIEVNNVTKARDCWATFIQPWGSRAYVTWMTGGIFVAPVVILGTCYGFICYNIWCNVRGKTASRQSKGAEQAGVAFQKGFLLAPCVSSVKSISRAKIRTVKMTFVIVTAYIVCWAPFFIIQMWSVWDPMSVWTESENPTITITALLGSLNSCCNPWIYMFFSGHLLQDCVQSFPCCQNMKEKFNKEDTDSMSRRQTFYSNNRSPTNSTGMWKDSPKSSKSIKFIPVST
# Outline: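 Single-concentration duplicate screen at 25 uM, with concentration-response follow-up (top 50 uM) for actives. The assay measured displacement of a radioligand from human platelet-derived receptor after 1.5 h, detected by filtration and scintillation counting.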
# [18] = molecular target: human Neurotensin Receptor (NTS), NTSR1 (gene 4923) (UniProt P30989); assay: NVS_GPCR_hNTS: NovaScreen (NVS) G Protein-Coupled Receptor Assay for human Neurotensin Receptor (NTS) (AID 2283279)
# Outline: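 Compounds competed with a radiolabelled ligand for binding to CHO-derived human neurotensin receptor; bound signal counted after filtration, 1 h. Screened first at a single concentration of 25 uM in duplicate, then concentration series to 50 uM maximum for actives.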
# [19] = molecular target: human Purinergic Receptor P2Y, P2RY1 (gene 5028) (UniProt P47900); assay: NVS_GPCR_hPY2: NovaScreen (NVS) G Protein-Coupled Receptor Assay for human Purinergic Receptor P2Y (AID 2283281)
# Outline: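 Filtration scintillation readout of radioligand displacement on U937 extract, measured 1 h post-dosing. Single 25 uM duplicate screen, then singleton concentration series to 50 uM for chemicals passing threshold; DMSO as baseline.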
# [20] = molecular target: human Leukotriene B4 Receptor 1 (LTB4-BLT1), LTB4R (gene 1241) (UniProt Q15722); assay: NVS_GPCR_hLTB4_BLT1: NovaScreen (NVS) G Protein-Coupled Receptor Assay for human Leukotriene B4 Receptor 1 (LTB4-BLT1) (AID 2283271)
# Outline: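 Cell-free human neutrophil receptor preparation, 1 h exposure, radioligand binding read by filter scintillation counting. Single 25 uM duplicate screen, then concentration series topping at 50 uM; binding loss scored against DMSO baseline.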
compound,measurement,setting,value
O=P(OCCCl)(OCCCl)OCCCl,outcome,[1],inactive
COC(=O)Nc1nc2ccccc2[nH]1,outcome,[2],inactive
N#CC(Br)(Br)C(N)=O,outcome,[3],inactive
same,outcome,[4],inactive
same,AC50,[5],41.2 µM (active)
Nc1ccc(N=Nc2ccccc2)cc1,outcome,[1],inactive
CN(C)C(=O)Nc1ccc(Cl)cc1,outcome,[6],inactive
Cc1cccc(N)c1N,AC50,[3],12.1 µM (active)
same,outcome,[7],inactive
same,outcome,[4],inactive
Oc1ccc2ccc3cccc4ccc1c2c34,outcome,[4],inactive
same,outcome,[6],inactive
[Cl-].[Cl-].[Hg+2],AC50,[8],6.76 µM (active)
same,AC50,[9],0.354 µM (active)
same,AC50,[10],19 µM (active)
same,AC50,[3],0.193 µM (active)
same,AC50,[11],1.47 µM (active)
same,AC50,[12],0.579 µM (active)
same,AC50,[13],1.48 µM (active)
same,AC50,[14],4.13 µM (active)
same,AC50,[15],0.428 µM (active)
same,AC50,[7],14.7 µM (active)
same,AC50,[2],8.85 µM (active)
same,AC50,[4],0.838 µM (active)
same,AC50,[1],0.275 µM (active)
same,outcome,[6],inactive
same,AC50,[5],0.321 µM (active)
[O-][Cl+]O,outcome,[9],inactive
CCCCCCCCCCCCCN1CC(C)OC(C)C1 (stereo not given),outcome,[14],inactive
CCOc1cccc(C2(N3CCN(c4ccccc4)CC3)CCC(C)CC2)c1 (stereo not given),outcome,[7],inactive
CCC[CH2][Sn]([Cl])([CH2]CCC)[CH2]CCC,AC50,[8],0.695 µM (active)
same,AC50,[9],0.525 µM (active)
same,AC50,[10],15.1 µM (active)
same,AC50,[16],1.42 µM (active)
same,AC50,[3],0.445 µM (active)
same,AC50,[11],1.86 µM (active)
same,AC50,[12],1.44 µM (active)
same,AC50,[14],17.6 µM (active)
same,outcome,[15],inactive
same,AC50,[7],1.58 µM (active)
same,AC50,[2],10.3 µM (active)
same,AC50,[4],1.08 µM (active)
same,AC50,[1],0.593 µM (active)
same,AC50,[6],1.77 µM (active)
same,AC50,[5],1.21 µM (active)
same,AC50,[17],7.85 µM (active)
CCN(CC)CCO,outcome,[14],inactive
O=[N+]([O-])C(Br)(CO)CO,AC50,[4],1.21 µM (active)
same,AC50,[5],5.41 µM (active)
same,outcome,[17],inactive
CCOC(=O)[C@]1(c2ccccc2)Oc2ccccc2[C@@H]1N,AC50,[9],0.0323 µM (active)
same,AC50,[16],0.471 µM (active)
same,AC50,[3],2.66 µM (active)
same,AC50,[11],6.04 µM (active)
same,AC50,[12],13.3 µM (active)
same,AC50,[13],3.28 µM (active)
same,AC50,[14],13.3 µM (active)
same,AC50,[15],4.93 µM (active)
same,outcome,[18],inactive
same,AC50,[1],16.5 µM (active)
COP(=S)(OC)SCN1C(=O)c2ccccc2C1=O,AC50,[3],16.8 µM (active)
same,AC50,[4],8.63 µM (active)
same,outcome,[1],inactive
same,AC50,[5],44.4 µM (active)
Cc1ccc(N)c(N)c1,outcome,[4],inactive
O=[N+]([O-])c1ccc(Oc2ccc(Cl)cc2Cl)cc1,outcome,[3],inactive
same,outcome,[4],inactive
N#CC(Br)Br,outcome,[9],inactive
same,outcome,[10],inactive
same,outcome,[4],inactive
CC(C)(C)C(O)(CCc1ccc(Cl)cc1)Cn1cncn1 (stereo not given),AC50,[4],13.1 µM (active)
same,outcome,[6],inactive
CCCCCCCCn1sccc1=O,AC50,[9],26 µM (active)
same,AC50,[3],1.32 µM (active)
same,AC50,[7],6.28 µM (active)
same,outcome,[19],inactive
same,AC50,[6],9.13 µM (active)
same,AC50,[5],14.1 µM (active)
OCCCBr,outcome,[10],inactive
CCC(C)c1ccc(O)cc1 (stereo not given),outcome,[8],inactive
c1ccc(C2CO2)cc1 (stereo not given),outcome,[15],inactive
O=C(Oc1ccc(Br)cc1)N1CCN2CCC1CC2,AC50,[11],12.5 µM (active)
same,AC50,[12],19.4 µM (active)
same,AC50,[13],16.8 µM (active)
same,AC50,[14],15.3 µM (active)
same,AC50,[15],15.7 µM (active)
Nc1cc(Cl)cc(C(=O)O)c1Cl,outcome,[6],inactive
CC(O)CCO (stereo not given),outcome,[17],inactive
C[C@]12C=CC3=C4CCC(=O)C=C4CC[C@H]3[C@@H]1CC[C@@H]2O,outcome,[10],inactive
same,outcome,[20],inactive
same,AC50,[4],15.6 µM (active)
CCCCCOC(=O)c1ccccc1C(=O)OCCCCC,outcome,[12],inactive
same,outcome,[1],inactive
same,outcome,[5],inactive
O=C(N[C@H](c1ccccc1)[C@@H]1CN2CCC1CC2)c1c(Cl)ccc(C(F)(F)F)c1Cl,AC50,[3],37.5 µM (active)
same,outcome,[11],inactive
same,outcome,[14],inactive
same,AC50,[4],23.9 µM (active)
same,outcome,[1],inactive
same,AC50,[5],3.38 µM (active)
